Measured values taken from PubChem BioAssay (NCI).
About 83,000 compounds went through this panel and 20% of them were active in at least one assay; those are over-represented in the sample as a whole.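 Step 1: grow cells in 96-well plates. Step 2: add test compound at a single concentration. Step 3: incubate 48 h. Step 4: record percent growth.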 A number with no mark means an inactive call. The source made the active and inactive calls. The calls were made as follows: active = growth percent below 10; inactive = the rest.

Experiments:
Test in all cases: NCI-60 one-dose screen, 48 h (100 = growth as untreated, 0 = no growth, -100 = all killed)
Conditions in all cases: 10 µM unless noted
[1] = tested on: HCT-15 colon
[2] = tested on: HT29 colon
[3] = tested on: SNB-19 CNS
[4] = tested on: U251 CNS
[5] = tested on: PC-3 prostate
[6] = tested on: SK-MEL-5 melanoma
[7] = tested on: UACC-62 melanoma
[8] = tested on: LOX IMVI melanoma
[9] = tested on: SK-MEL-28 melanoma

Row | SMILES | growth [1] | growth [2] | growth [3] | growth [4] | growth [5] | growth [6] | growth [7] | growth [8] | growth [9]
1 | O=[N+]([O-])c1cccc(-c2nc3sccn3c2-c2ccnc(NCCNS(=O)(=O)c3ccc(C(F)(F)F)cc3)n2)c1 | 26.7% | 40% | 61.4% | 51.4% | 17% | -14% (active) | 13.2% | 30.4% | 58.8%
2 | CN1CCN(Cc2ccc(NC(=O)c3cncc(C#Cc4cnc(N)c5cccnc45)c3)cc2C(F)(F)F)CC1 | 22.9% | 7.8% (active) | 39.8% | 33.9% | 29.3% | -23.6% (active) | -47.6% (active) | -76.6% (active) | -2.55% (active)
3 | CSc1nc2sc3c(c2c(=O)n1-c1ccc(C(C)C)cc1)CCC(=O)C3 | -15.9% (active) | 11.4% | 9.58% (active) | -80% (active) | -6.64% (active) | -79.9% (active) | -20.8% (active) | -39.6% (active) | 28.7%
4 | CC1=C(NCCN2CCCC2)C(=O)c2c(OCc3ccc(F)c(Cl)c3)cccc2C1=O | 49.1% | 20.5% | 93% | 57.8% | 60.3% | 59% | 91.7% | 12.9% | -53.4% (active)
